SMILES strings stand for the structures. The panel holds about 79,000 compounds, 15% with a hit somewhere; the sample as a whole holds those more often. Calls of active or inactive are those of the source. Rule as the data show it: active = growth inhibition above about 70%; inactive = the rest.

40 compounds from PubChem BioAssay (NCI) can be followed below.

The first assay can be described thus: NCI Yeast Anticancer Drug Screen. Data for the bub3 strain (AID 167). As to conditions: S. cerevisiae bub3 mutant strain, at 50.0 µM, active compounds read high. In short, it runs like this:
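Whole-cell yeast assay. The mutant strain was incubated with compounds, and growth inhibition was determined by comparison with vehicle-treated cells.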
`COC1OC(COC(c2ccccc2)(c2ccccc2)c2ccccc2)C(OS(=O)(=O)c2ccc(C)cc2)C(OC(=O)c2ccccc2)C1OC(=O)c1ccccc1` (centres undefined): the growth inhibition was 0.3% (inactive).

With `Cc1ccc(C)c2c1C(=O)c1ccccc1C2(O)C#Cc1ccccc1` (centres undefined), the growth inhibition was 31.7% (inactive).

For `CN(c1ccccc1)c1nc(Cl)c(Cl)c(Cl)n1`, the growth inhibition is 2.45% (inactive).

`O=C(NC1CCCCC1)OC/C=C\c1ccccc1`: the growth inhibition was 12.3% (inactive).

A further assay in a line: NCI Yeast Anticancer Drug Screen. Data for the mlh1 rad18 strain (AID 175). Conditions: S. cerevisiae mlh1 rad18 strain growth inhibition; at 50.0 µM; active compounds read high. The gist of the method:
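Yeast w/ defined DNA-repair lesions; compound exposure; growth vs vehicle controls → % inhibition.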
Regarding `CC(=O)OCCOCCCl`, the growth inhibition is 12.1% (inactive).

For the compound `Cc1ccc(Sc2ccc3ccccc3c2)nc1`, the growth inhibition was -16.9% (inactive).

As to `CC(C)=C1C2CCC1[C@H](COS(C)(=O)=O)[C@@H]2COS(C)(=O)=O`, the growth inhibition is -11.2% (inactive).

Consider `N[C@@H]1CCCC[C@H]1O`, for which the growth inhibition is -16.1% (inactive).

Regarding `CCC1=CCN2CCC34c5cc(C6(C(=O)OC)CC7CC(CC)CN(CCc8c6[nH]c6ccccc86)C7)c(OC)cc5N(C)C3C(O)(C(=O)OC)C(OC(C)=O)C1C24` (centres undefined), the growth inhibition is 10.6% (inactive).

As for `COC(=O)C1(CC(=O)c2ccc(F)cc2)NC(=S)NC(=O)C1C#N` (centres undefined), the growth inhibition is -1.7% (inactive).

As for `Cn1c(=O)c2c(nc(Br)n2CC(=O)c2ccc([N+](=O)[O-])cc2)n(C)c1=O`, the growth inhibition was 27.4% (inactive).

Take `CC(=O)NC(C)c1ccc2ccccc2c1` (centres undefined): the growth inhibition is 11.4% (inactive).

For `O=C(NNC(=O)c1cccc(F)c1)c1cccc(F)c1`, the growth inhibition was -1.75% (inactive).

With `CCOC(=O)C1=C(O)c2c(OC)ccc(OC)c2C(=O)C1=O`, the growth inhibition was -30% (inactive).

On to `NC(CSCC(=O)O)C(=O)O` (centres undefined), for which the growth inhibition is -5.9% (inactive).

Regarding `Clc1c(Cl)c(Cl)c(CSCc2c(Cl)c(Cl)c(Cl)c(Cl)c2Cl)c(Cl)c1Cl`, the growth inhibition was -13.3% (inactive).

Consider `CCCCCCCNc1ccc(C(=O)OCC)cc1`, for which the growth inhibition was -7.55% (inactive).

Consider `Oc1c(Cl)cc(N=Cc2ccc(N(CCCCl)CCCCl)cc2)cc1Cl`, for which the growth inhibition is 80% (active).

As for `COc1ccc2c3ccc4c(c3n(C)c2c1)C(=O)c1ccccc1C4=O`, the growth inhibition is -46.1% (inactive).

Consider `Cc1ccsc1/C=N/Nc1ncccn1`, for which the growth inhibition was 24.1% (inactive).

Regarding `O=C1Nc2ccccc2C1=O`, the growth inhibition is -50% (inactive).

As for `CC(C)C(CN)(C(C)C)C(C)C`, the growth inhibition was -8.6% (inactive).

As to `O=C(NCCCN1CCN(CCCNC(=O)Nc2ccc(Br)cc2)CC1)Nc1ccc(Br)cc1`, the growth inhibition was 23.4% (inactive).

As to `Cc1ccccc1C1=CCCCCC1`, the growth inhibition is -9.8% (inactive).

On to `O[C@]12c3ccccc3C1CCCCC2N1CCOCC1` (some centres undefined), for which the growth inhibition was -35.4% (inactive).

As for `Cc1ccnc(SCC(=O)O)n1`, the growth inhibition is 4.95% (inactive).

On to `COc1cc(C2=N/C(=C\C=C\c3ccccc3)C(=O)O2)cc(OC)c1OC`, for which the growth inhibition is 16.9% (inactive).

Take `CC(C)(C)CC(C)(O)COC(=S)S` (centres undefined): the growth inhibition is 0.55% (inactive).

For the compound `Cc1ccc(S(=O)(=O)Nc2ccc(C(=O)NC(CCC(=O)O)C(=O)O)cc2)cc1` (centres undefined), the growth inhibition is 13.7% (inactive).

For `Nc1n[n+](-c2ccc(Cl)cc2)no1`, the growth inhibition was 91.7% (active).

On to `O=C(C[n+]1ccccc1-c1ccccn1)c1ccc(-c2ccccc2)cc1`, for which the growth inhibition was 34.6% (inactive).

For the compound `C[N+]([O-])=C(c1ccccc1)c1ccccc1`, the growth inhibition is -4.9% (inactive).

In the case of `CCOc1ccc(C(=O)OC)cc1`, the growth inhibition is 23.7% (inactive).

For `O=C(O)c1c(Br)c(Br)c(Br)c(Br)c1C(=O)Nc1ccccc1F`, the growth inhibition was 12.4% (inactive).

In the case of `O=C(OCCCl)C1CC2C=CC1C2` (centres undefined), the growth inhibition was -3.4% (inactive).

Take `CCc1cccc(CC)c1NC(=O)c1ccc(C)cc1`: the growth inhibition is -4% (inactive).

Regarding `Nc1nn(CC(O)CO)c(=O)s1` (centres undefined), the growth inhibition was 8% (inactive).

For `Nc1nc2ccccc2[nH]1`, the growth inhibition was 6.95% (inactive).

For the compound `COc1ccc(N=Nc2c(C)c(C#N)c(=S)n(C3OC(COC(C)=O)C(OC(C)=O)C(OC(C)=O)C3OC(C)=O)c2-c2ccccc2)cc1` (centres undefined), the growth inhibition was -5.1% (inactive).

`[N-]=[N+]=NCC1OCOC1C1OCOC1CN=[N+]=[N-]` (centres undefined): the growth inhibition was -3.5% (inactive).

In the case of `COC1OC(COC(c2ccccc2)(c2ccccc2)c2ccccc2)C(OS(=O)(=O)c2ccc(C)cc2)C(OC(=O)c2ccccc2)C1OC(=O)c1ccccc1` (centres undefined), the growth inhibition was 27.9% (inactive).

With `Cc1ccc(C)c2c1C(=O)c1ccccc1C2(O)C#Cc1ccccc1` (centres undefined), the growth inhibition was 23.2% (inactive).

With `CN(c1ccccc1)c1nc(Cl)c(Cl)c(Cl)n1`, the growth inhibition is -3.5% (inactive).

With `O=C(NC1CCCCC1)OC/C=C\c1ccccc1`, the growth inhibition is 3.8% (inactive).
